Compounds with a hit are over-represented: about 2.9% of the library has one in this group of screens.
MEKK2 mut-MEK5: signal of MEK5 binding to mutant human MEKK2 PB1 domain | hit rate 0.35% among 290,000 | bead flow cytometry, Alexa488-MEK5 binding to MEKK2 mutant | percent response, % at 10 µM; in the data active = percent response above about 24%, passing the limit was not always enough
MEKK3 PB1 HTS: MEKK3-MEK5 PB1 interaction, increase or decrease. binding response (% of control), % at 10 µM. Q99759. AID 1529. hit rate 1.4% among 290,000. bead-based flow cytometry, Alexa488-MEK5 binding to MEKK3; actives lie on both sides; 0 = blocked by unlabeled MEK5, 100 = vehicle;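 active = binding response more than 3 SD above or below the average of its plate-row segment, actives on both sides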;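 note: Alexa488 bead fluorescence after subtracting the streptavidin-only scavenger bead signal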
Target sequence (Q99759 whole entry, looked up): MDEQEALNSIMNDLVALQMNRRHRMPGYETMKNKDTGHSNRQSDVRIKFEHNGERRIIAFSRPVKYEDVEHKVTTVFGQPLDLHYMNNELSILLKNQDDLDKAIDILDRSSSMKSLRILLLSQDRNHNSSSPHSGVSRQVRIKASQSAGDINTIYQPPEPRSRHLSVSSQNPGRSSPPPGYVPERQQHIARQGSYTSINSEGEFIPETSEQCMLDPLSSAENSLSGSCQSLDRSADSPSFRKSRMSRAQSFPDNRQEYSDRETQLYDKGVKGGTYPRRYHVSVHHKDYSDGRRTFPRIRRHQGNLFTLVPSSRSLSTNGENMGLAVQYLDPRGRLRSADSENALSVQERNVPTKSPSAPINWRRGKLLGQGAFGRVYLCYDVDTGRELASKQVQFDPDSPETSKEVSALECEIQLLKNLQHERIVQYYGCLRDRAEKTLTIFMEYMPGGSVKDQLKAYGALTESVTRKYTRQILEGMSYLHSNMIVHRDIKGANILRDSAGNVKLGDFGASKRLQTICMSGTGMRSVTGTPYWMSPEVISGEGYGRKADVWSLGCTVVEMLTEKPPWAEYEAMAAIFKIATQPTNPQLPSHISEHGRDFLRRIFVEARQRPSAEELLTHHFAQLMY
dFosB act: enhances mouse delta FosB homodimer DNA binding. P13346. purified delta FosB, TAMRA-CDK5 oligo fluorescence polarization; percent of positive-control signal above neutral wells. activation, % at 25 µM. hit rate 0.99% among 340,000. AID 493131;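 active = mean activation above about 17%, with every replicate also reaching it, limit read from the data, passing the limit was not always enough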
DNA FID counter: fluorescent intercalator displacement, NS3 helicase counter-screen. DNA fluorescent intercalator displacement, fluorescence. inhibition, % at 7.9 µM. hit rate 0.17% among 290,000. AID 1845; in the data active = inhibition above about 37%;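 note: 0% = vehicle and 100% = reference compound; higher means more ethidium bromide displaced from hairpin DNA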
MEKK2wt PB1 HTS: raises or lowers MEK5 binding to wildtype human MEKK2 PB1 domain | binding response (% of control), % at 10 µM | bead flow cytometry, Alexa488-MEK5 binding to MEKK2 WT; actives lie on both sides | AID 1531 | hit rate 1.1% among 290,000 | Q9Y2U5; in the data active = binding response below about 67% or above about 130%
MEKK2wt confirm: raises or lowers MEK5 binding to wildtype human MEKK2, retest; shares compounds with MEKK3 PB1 HTS; bead flow cytometry, Alexa488-MEK5 binding to MEKK2 WT; actives lie on both sides; binding response (% of control), % at 10 µM; hit rate 2.4% among 5,900; AID 1892; in the data active = binding response below about 16% or above about 210%; inactive = in between
MEKK2mut-MEK5: signal of MEK5 binding to mutant human MEKK2, retest | bead flow cytometry, Alexa488-MEK5 binding to MEKK2 mutant | percent response, % at 10 µM | hit rate 2% among 5,900 | shares compounds with MEKK3 PB1 HTS | AID 1893; in the data active = percent response mostly above about 71%, no sharp cut-off; inactive = mostly below about 38%;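 note: higher means compound restores mutant binding toward wildtype level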
MEKK3-MEK5 inh: MEKK3-MEK5 PB1 inhibition, single concentration confirmation; binding response (% of control), % at 10 µM; shares compounds with MEKK3 PB1 HTS; bead flow cytometry, Alexa488-MEK5 binding to MEKK3; active compounds read low; hit rate 1.8% among 5,900;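 active = binding response below 72% of control, or above a set upper limit, though filed actives all read lower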;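 note: 100% = DMSO only wells and 0% = binding blocked by excess unlabeled MEK5; lower values mean stronger disruption of MEK5 binding to MEKK3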
* = called active by the depositor; [ ] = another dose, or the depositor's remark.

`CCOc1cc(/C=N/O)ccc1OCc1ccc(F)cc1` gave MEKK2 mut-MEK5 2, MEKK3 PB1 HTS 108, dFosB act -4, DNA FID counter -9 and MEKK2wt PB1 HTS 108.
For CCOC(=O)c1sc(N)c(C#N)c1CSc1nnc(C2CCCCC2)n1N the results were MEKK2 mut-MEK5 -20, MEKK3 PB1 HTS 0.0*[inhibitor], dFosB act -3, DNA FID counter -20, MEKK2wt PB1 HTS -1.0*[inhibitor], MEKK2wt confirm 98, MEKK2mut-MEK5 2 and MEKK3-MEK5 inh 103.
`OC(CN1CCNCC1)Cn1ccc2ccccc21` (configuration not stated) gave MEKK2 mut-MEK5 35*, MEKK3 PB1 HTS 107, DNA FID counter 26, MEKK2wt PB1 HTS 153, MEKK2wt confirm 156, MEKK2mut-MEK5 33 and MEKK3-MEK5 inh 105.
COc1cc(/C=C(\C#N)C(=O)Nc2ccccc2C(=O)O)cc(Cl)c1OC was read as MEKK2 mut-MEK5 -17, MEKK3 PB1 HTS 43*[inhibitor], dFosB act -6, DNA FID counter -3, MEKK2wt PB1 HTS 56, MEKK2wt confirm 106, MEKK2mut-MEK5 6 and MEKK3-MEK5 inh 106.
Screening O=C(Nc1ccncc1)C1c2ccccc2Oc2ccccc21 returned MEKK2 mut-MEK5 -4, MEKK3 PB1 HTS 101, dFosB act 0, DNA FID counter 8 and MEKK2wt PB1 HTS 98.
Screening CC(C)c1c(C(=O)N/N=C/c2ccc3c(c2)OCO3)nnn1-c1nonc1N returned MEKK2 mut-MEK5 -1, MEKK3 PB1 HTS 98, dFosB act 4, DNA FID counter -19 and MEKK2wt PB1 HTS 100.
For Cc1ccc(N/C(CSC(N)=O)=N/S(=O)(=O)c2ccccc2)cc1 the results were MEKK2 mut-MEK5 4, MEKK3 PB1 HTS 125*, dFosB act 1, DNA FID counter 3, MEKK2wt PB1 HTS 116, MEKK2wt confirm 99, MEKK2mut-MEK5 -2 and MEKK3-MEK5 inh 105.
Screening CCOC(=O)C1CCN(C(=O)C(=O)c2cn(CC(=O)N3CCCCCC3)c3ccccc23)CC1 returned MEKK2 mut-MEK5 -10, MEKK3 PB1 HTS 93, dFosB act -12, DNA FID counter -41 and MEKK2wt PB1 HTS 74.
Cc1cccc2c(=O)c(C(=O)NCCCN3CCOCC3)c[nH]c12 was read as MEKK2 mut-MEK5 8, MEKK3 PB1 HTS 71*[inhibitor], dFosB act -10, DNA FID counter -1, MEKK2wt PB1 HTS 85, MEKK2wt confirm 104, MEKK2mut-MEK5 3 and MEKK3-MEK5 inh 104.
`CCCn1c(SCC(=O)Nc2sc(C)c(C)c2C#N)nnc1C(C)C` gave MEKK2 mut-MEK5 6, MEKK3 PB1 HTS 124*, dFosB act -8, DNA FID counter -29, MEKK2wt PB1 HTS 116, MEKK2wt confirm 104, MEKK2mut-MEK5 5 and MEKK3-MEK5 inh 105.
Cc1ccc(CNC(=O)CSc2nc(=O)n3ccccc3n2)cc1 was read as dFosB act -3.
For CCN1CCN(Cc2ccc(NC(=O)c3cc(NC(=O)c4cncc(-c5cccs5)c4)cc(OC)c3)cc2C(F)(F)F)CC1 the results were MEKK2 mut-MEK5 133*, MEKK3 PB1 HTS 118, DNA FID counter 20, MEKK2wt PB1 HTS 362*, MEKK2wt confirm 245*, MEKK2mut-MEK5 193* and MEKK3-MEK5 inh 113.
CCOc1ccc(NC(=O)Cn2cc(C(=O)c3ccco3)c3ccccc32)cc1 was read as MEKK2 mut-MEK5 4, MEKK3 PB1 HTS 104, dFosB act 6, DNA FID counter 1 and MEKK2wt PB1 HTS 106.
Screening CCOC(=O)Cn1c(=O)oc2ccc(C)cc21 returned MEKK2 mut-MEK5 -1, MEKK3 PB1 HTS 95, dFosB act 3, DNA FID counter -1 and MEKK2wt PB1 HTS 99.
Screening CC(C)N(C(=O)CSc1nnc(Cc2ccc3c(c2)OCO3)n1C)C(C)C returned MEKK2 mut-MEK5 -11, MEKK3 PB1 HTS 102, dFosB act -1, DNA FID counter -24 and MEKK2wt PB1 HTS 96.
For COCCn1cc(-c2csc(N)n2)c2ccccc21 the results were MEKK2 mut-MEK5 1, MEKK3 PB1 HTS 100, dFosB act -3, DNA FID counter -1 and MEKK2wt PB1 HTS 101.
Cc1cc(C)cc(NC(=O)C2CCCN2C(=O)NC2CCCCC2)c1 (configuration not stated) was read as MEKK2 mut-MEK5 2, MEKK3 PB1 HTS 96, dFosB act 5, DNA FID counter 3 and MEKK2wt PB1 HTS 93.
Screening COc1ccc(/C=C/C(=O)N2CCN(S(=O)(=O)/C=C/c3ccccc3)CC2)cc1OC returned MEKK2 mut-MEK5 0, MEKK3 PB1 HTS 145*, dFosB act 6, DNA FID counter -10, MEKK2wt PB1 HTS 108, MEKK2wt confirm 102, MEKK2mut-MEK5 6 and MEKK3-MEK5 inh 104.
Screening Clc1cccc(CNCCCSc2ncccn2)c1 returned MEKK2 mut-MEK5 27*, MEKK3 PB1 HTS 114, dFosB act 3, DNA FID counter 3, MEKK2wt PB1 HTS 139*, MEKK2wt confirm 126, MEKK2mut-MEK5 19 and MEKK3-MEK5 inh 111.
`O=CN1CCN(C(=O)COc2ccc(Cl)cc2Br)CC1` gave MEKK2 mut-MEK5 0, MEKK3 PB1 HTS 149*, dFosB act 0, DNA FID counter -2, MEKK2wt PB1 HTS 108, MEKK2wt confirm 98, MEKK2mut-MEK5 -3 and MEKK3-MEK5 inh 101.
CCn1c2ccccc2c2cc(CNCc3ccc(OC)cc3OC)ccc21 was read as MEKK2 mut-MEK5 17, MEKK3 PB1 HTS 107, dFosB act 5, DNA FID counter 27, MEKK2wt PB1 HTS 170*, MEKK2wt confirm 175, MEKK2mut-MEK5 11 and MEKK3-MEK5 inh 98.
`CCOC(=O)N1CCC(N2C(=O)c3ccc(C(=O)NCCOC)cc3C2=O)CC1` gave MEKK2 mut-MEK5 2, MEKK3 PB1 HTS 101, dFosB act 1, DNA FID counter -24 and MEKK2wt PB1 HTS 102.
For Cc1oc(-c2ccccc2Cl)nc1Cn1cccc1C1=NC(c2ccccc2)CO1 (configuration not stated) the results were MEKK2 mut-MEK5 -13, MEKK3 PB1 HTS 19*[inhibitor], dFosB act -7, DNA FID counter -10, MEKK2wt PB1 HTS 29*[inhibitor], MEKK2wt confirm 103, MEKK2mut-MEK5 -1 and MEKK3-MEK5 inh 103.
For COc1ccc(-c2nn(-c3ccccc3C)cc2CNCCc2cnc[nH]2)cc1F the results were MEKK2 mut-MEK5 -6, MEKK3 PB1 HTS 112, dFosB act 2, DNA FID counter 16, MEKK2wt PB1 HTS 149*, MEKK2wt confirm 161, MEKK2mut-MEK5 22 and MEKK3-MEK5 inh 105.

Source: PubChem
